# Data as given in PubChem BioAssay.
# Assay: blood-stage malaria parasite viability loss – strain 3D7, DAPI fluorescence, 100 nL, primary screen (AID 1184);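 further: parasites grown inside human red blood cells in medium with human serum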
# Settings: P. falciparum 3D7 growth, 3 d, higher = more signal
row,Structure (SMILES),z-score
1,CCN1C(=O)[C@H]2[C@H]3[C@H](O)[C@H](O)CC(=NNC(=O)OCc4ccccc4)[C@H]3CC[C@H]2C1=O,-0.114
2,COC(=O)[C@H](C)NC(=O)CCC1CC(OC(=O)NCCc2ccc(F)cc2)CC2(CCCC(COC(=O)NCC3CCCCC3)O2)O1 (stereo partly drawn),-2.07
3,CCN1C(C)=C(C(=O)OC)[C@@H](c2ccccc2)N2C(=O)[C@](O)(C(=O)OC)CC(C(C)=O)=C12,0.752
4,O=C1C[C@H](c2ccccc2)[C@H](c2ccc(Br)cc2)O1,0.467
5,CCOC(=O)[C@H](CC(C)C)NC(=O)CCC1CC(OC(=O)NCCc2ccc(F)cc2)CC2(CCCC(COC(=O)NCc3cccc(C(F)(F)F)c3)O2)O1 (stereo partly drawn),-0.748
6,COc1ccc(COC(=O)NN=C2C[C@@H](O)[C@@H](O)[C@@H]3[C@@H]4C(=O)N(c5cccc(Oc6ccccc6)c5)C(=O)[C@@H]4CC[C@H]23)cc1,-1.34
7,Cc1ccc2[nH]c3nc(CCCn4ccnc4-c4ccccc4)nnc3c2c1,-1.09
8,C[C@@H]1CC[C@H]2C(=O)OC(Cc3ccccc3)CN2[C@H]1c1ccc(Br)cc1 (stereo partly drawn),0.695
9,CN1CCc2nc(-c3ccccc3)c(-c3ccccc3)cc2C1,0.309
10,CC(C)=NOC(C)CN1CCCCc2nc(C)c(C)cc21 (stereo not drawn),1.35
11,CC(=O)OC[C@H]1O[C@H](CCON=C(C)C)C=C[C@@H]1OC(C)=O,1.48
12,COc1ccc(COC(=O)NN=C2C[C@@H](O)[C@@H](O)[C@@H]3[C@@H]4C(=O)N([C@@H](C)c5ccccc5)C(=O)[C@@H]4CC[C@H]23)cc1,-0.981
13,COC(=O)[C@H](C)NC(=O)CCC1CC(OC(=O)NCCc2ccc(F)cc2)CC2(CCCC(COC(=O)NCCc3ccccc3OC)O2)O1 (stereo partly drawn),-1.26
14,CC(CCN1CCCc2nc(C)c(C)cc21)=NOC[C@@H](O)COCc1ccco1,0.245
15,COc1ccc(OC[C@@H]2CC3[C@@H](c4ccc(Br)cc4)[C@H](C)CC[C@H]3C(=O)O2)cc1 (stereo partly drawn),0.163
16,CCN1C(=O)[C@H]2[C@@H]3C(=CC[C@H]2C1=O)C(=O)[C@H]1O[C@H]1[C@H]3O,-1.94
17,CC(CCN1CCCCc2nc(C)c(C)cc21)=NOC[C@@H](O)[C@H]1O[C@@H]2OC(C)(C)O[C@@H]2[C@H]1O,0.027
18,C=CCOCC1CN2[C@@H](CC[C@@H](C)[C@@H]2c2ccc(Br)cc2)C(=O)O1 (stereo partly drawn),1.72
19,CO[C@H]1COC(=O)CCC[C@H](C)[C@H](OC)COC(=O)CC=C[C@@H]1C,-0.116
20,CC(=O)OC[C@H]1O[C@H](CC=NO[C@H](C)c2cn([C@@H]3COC[C@H]3O)nn2)C=C[C@@H]1OC(C)=O,-0.0896
21,COc1ccc2c(c1)O[C@@H](c1cccc(C(F)(F)F)c1)[C@H](O)C2=O,0.142
22,CCOC(=O)[C@H](CC(C)C)NC(=O)CCC1CC(OC(=O)NCc2ccc3c(c2)OCO3)CC2(CCCC(COC(=O)NCCc3ccc(Cl)cc3)O2)O1 (stereo partly drawn),-1.66
23,C=CC[C@@H]1C=C[C@H](Oc2ccc(C)cc2)[C@@H](COC(=O)NCc2cccc3ccccc23)O1,-0.517
24,CCCCOC(OCCCC)C(O)CSc1ccc2ccccc2c1 (stereo not drawn),0.609
25,COC(=O)CC=C[C@@H](C)[C@@H](C=NOC[C@@H](O)[C@H]1O[C@@H]2OC(C)(C)O[C@@H]2[C@H]1O)OC,0.364
26,C[C@@H](c1ccccc1)N1C(=O)[C@H]2[C@H]3[C@H](O)[C@H](O)CC(=NNC(=O)OCc4ccccc4)[C@@H]3CC[C@H]2C1=O,0.556
27,COc1ccc(O[C@H]2C=C[C@@H](c3ccccc3)O[C@@H]2CON=C(C)CCN2CCCc3nc(C)c(C)cc32)cc1,-1.96
28,O=C1C=C[C@@H](O)[C@@H]2[C@@H]3C(=O)N(C4CCCCC4)C(=O)[C@@H]3CC[C@@H]12,0.307
